IL1B secr inh – inflammasome signaling inhibition, IL-1 beta readout; THP-1 LPS/ATP IL-1B secretion, AlphaLISA, 16 h; active compounds read low; activity change, % at 57.5 µM; hit rate 4.7% among 360,000; AID 743279; in the data active = activity change below about -50%; inconclusive = mostly about -30% to -49%
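THP-1 cells pretreated 1 hr with compounds (up to 57.5 uM final), then stimulated with LPS (250 ng/mL final) plus ATP (1.25 mM final); secreted IL-1B measured by AlphaLISA after 16 hr, decreased signal indicating inhibition.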
DT40 TDP1 CPT – DT40-hTDP1 cell growth loss with CPT; hit rate 12% among 420,000; Potency, µM (series often up to 46.2 µM), most hits filed as inhibitors; chicken DT40 Tdp1-/-;hTDP1 cells + 20 nM CPT, ATP luminescence, 48 h; AID 686979; also: nearly all actives have a fitted effect of over 55% in size
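Cell growth measured by CellTiter-Glo luminescence after a minimum 48 h, 37 C compound exposure with 20 nM CPT in Tdp1-knockout DT40 cells stably expressing hTDP1, seeded 400/well; qHTS titration format.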
HT1080-NT tox – kills 2HG-producing HT-1080-NT fibrosarcoma cells; HT-1080-NT fibrosarcoma viability, CellTiter-Glo ATP luminescence, 48 h; hit rate 1.6% among 360,000; Potency, µM (series often up to 46.1 µM), usual class: cytotoxic;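 also: NT is the 2HG producing partner of a matched IDH1 knockdown line; nearly all actives have a fitted effect of over 55% in size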
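Viability by CellTiter-Glo luminescence after 48 h compound exposure at 37C of HT-1080-NT cells (750/well, RPMI, 5% FBS). % activity scaled between DMSO wells and medium-only wells, then curve-fitted and categorized by curve class.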
HT1080 IDH1KD tx – kills HT-1080 cells with IDH1 knockdown | HT-1080 IDH1 knockdown viability, ATP luminescence, 48 h | Potency, µM (highest dose often 46.1 µM), most hits filed as cytotoxic | hit rate 2% among 360,000 | AID 686971
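CellTiter-Glo luminescence after 48 h compound exposure at 37 degrees C of IDH1-knockdown HT-1080 cells in 5% FBS RPMI. %Activity scaled between DMSO wells and cell-free media wells, with curves fitted and assigned curve classes.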
TDP1 cell noCPT – qHTS for Inhibitors of human tyrosyl-DNA phosphodiesterase 1 (TDP1): qHTS in cells in absence of CPT; hit rate 15% among 420,000; AID 686978, 2013; Potency, µM (doses to about 46.2 µM), hits mostly inhibitors; DT40 Tdp1-/- hTDP1 cells, no CPT, ATP luminescence, 48 h; also: nearly all actives have a fitted effect of over 55% in size
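Luminescent ATP content (CellTiter-Glo) served as the growth readout. Knockout chicken DT40 cells expressing human TDP1 were exposed to compounds without camptothecin for a minimum 48 hr at 37 °C.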
Each line names hits and unclear results; the compound was inactive in the other large screens. Shown are actives, neighbours in structure and some others; about 19% of the full set was active somewhere. Unless noted, calls follow the shape of the dose curve; as a rule, active = well fitted curve in the direction sought with a large enough effect; inconclusive = small, poorly fitted or top-dose-only effect, or another doubt; inactive = no such curve, though single readings can be large; an effect the other way counts as inactive or inconclusive.

CC(=O)N1CC2(CC(c3ccccc3C(F)(F)F)=NO2)CN1c1ccc(Cl)cc1 (stereo unspecified)	IL1B secr inh inconclusive, DT40 TDP1 CPT inconclusive, TDP1 cell noCPT inconclusive
COc1ccc(C(O)c2ncc(-c3ccc4ccccc4c3)[nH]2)cc1F (stereo unspecified)	DT40 TDP1 CPT inconclusive, TDP1 cell noCPT inconclusive
Cn1ccnc1SCC(=O)Nc1cccc(S(=O)(=O)N2CCCCCC2)c1	none
COc1ccc(NC(=O)c2ccc(OC)c(S(=O)(=O)N3CCCCC3C)c2)cn1 (stereo unspecified)	DT40 TDP1 CPT inconclusive
COc1ccccc1NC(=O)Cn1c(=O)oc2ccccc21	DT40 TDP1 CPT 2.91µM, TDP1 cell noCPT 2.91µM
Cc1ccccc1NC(=O)c1cc(-c2ccco2)nc2ccccc12	TDP1 cell noCPT inconclusive (no result: IL1B secr inh)
O=[N+]([O-])c1ccc(P(=O)(Cc2ccccc2)c2ccccc2O)cc1 (stereo unspecified)	none
CN(CCN(C)c1nc(-c2cccs2)nc2ccccc12)C(=O)OC(C)(C)C	DT40 TDP1 CPT 10µM, TDP1 cell noCPT 14.1µM (no result: IL1B secr inh)
Cc1nnc(NCCc2ccccc2)n(N)c1=O	none
COc1cc2c(cc1NC(=O)CN(C)Cc1cccc(OC)c1OC)oc1ccccc12	DT40 TDP1 CPT 21µM, TDP1 cell noCPT 13µM
CCCn1ncc(CN2CCC(C(=O)Nc3cccc(-c4cccc(F)c4)c3)CC2)c1C	IL1B secr inh -76, DT40 TDP1 CPT 15µM, HT1080-NT tox 21µM, HT1080 IDH1KD tx inconclusive, TDP1 cell noCPT inconclusive
Cc1ccc2nc(-c3cccc(Br)c3)c(Cc3cccc(Cl)c3)n2c1	DT40 TDP1 CPT inconclusive, TDP1 cell noCPT 18.4µM
COc1cc2ccccc2cc1C(=O)N1CCN(c2ccccc2O)CC1	DT40 TDP1 CPT inconclusive, TDP1 cell noCPT inconclusive
Cc1cc(C)c(C#N)c(SCC(=O)c2ccccc2)n1	DT40 TDP1 CPT 16.4µM
CCOC(=O)C1(N(CC)CC)Sc2cc(C)ccc2NC1=O (stereo unspecified)	DT40 TDP1 CPT 16.4µM, HT1080-NT tox inconclusive, HT1080 IDH1KD tx inconclusive, TDP1 cell noCPT 18.4µM
CCCN1CCN(CCCNC(=O)c2cc3c(s2)-c2c(C)cccc2OC3)CC1	DT40 TDP1 CPT 23µM, HT1080-NT tox 23µM, HT1080 IDH1KD tx 18µM, TDP1 cell noCPT 26µM
COc1ccc(OC)c(CCNC(=O)Cn2cccc2C(=O)c2ccccc2C)c1	DT40 TDP1 CPT inconclusive, HT1080-NT tox inconclusive, TDP1 cell noCPT 8.2µM
CC(=O)OC[C@H]1O[C@@H](O[C@H]2C[C@]3(C)C(C[C@@H](O)C4C([C@]5(C)CC[C@@H](C(C)(C)O)O5)CC[C@]43C)[C@@]3(C)CC[C@H](O)C(C)(C)C23)[C@H](O[C@@H]2O[C@@H](C)[C@H](O)[C@@H](O)[C@H]2O)[C@@H](O)[C@@H]1O (stereo partly specified)	none
N#C/C(=C\c1c[nH]c2ccccc12)C(=O)Nc1ncc(Cc2ccc(Cl)cc2Cl)s1	IL1B secr inh -61, DT40 TDP1 CPT inconclusive, HT1080-NT tox inconclusive, HT1080 IDH1KD tx inconclusive, TDP1 cell noCPT 16µM
COc1ccc(N2CCN(CCCNC(=O)c3ccc(CS(=O)(=O)c4ccc(OC)cc4)o3)CC2)cc1	DT40 TDP1 CPT inconclusive, TDP1 cell noCPT inconclusive
COc1ccccc1OCc1nc(-c2cccc(C)c2)no1	none (no result: IL1B secr inh, HT1080-NT tox, HT1080 IDH1KD tx)
CC1C(=O)N(Cc2cn(CCC3OCCCO3)nn2)CCS(=O)(=O)N1Cc1ccc(-c2ccc(Cl)cc2)cc1 (stereo unspecified)	DT40 TDP1 CPT 11.6µM, HT1080-NT tox inconclusive, HT1080 IDH1KD tx inconclusive, TDP1 cell noCPT 6.51µM
COc1ccc(CNC(=O)c2ccc(C(C)(C)C)cc2)cc1	TDP1 cell noCPT inconclusive
O=C(NCC1CCCCC1)c1ccc2nc([C@@H]3O[C@H](CO)[C@@H](O)[C@H]3O)[nH]c2c1	HT1080-NT tox inconclusive, HT1080 IDH1KD tx inconclusive
COCCOC(=O)N/C=C\c1nc2ccccc2c(=O)[nH]1	DT40 TDP1 CPT inconclusive, HT1080-NT tox inconclusive, HT1080 IDH1KD tx inconclusive, TDP1 cell noCPT inconclusive
CCOC(=O)[C@]12CCC=C1N(Cc1cccc3ccccc13)C(=O)[C@H](CC(=O)N1CCOCC1)C2	DT40 TDP1 CPT inconclusive, TDP1 cell noCPT inconclusive
Cc1ccc(C(=O)OCC(=O)c2c[nH]c3ccccc23)cc1S(=O)(=O)N1CCCCC1	DT40 TDP1 CPT 23.1µM, TDP1 cell noCPT 18.4µM
O=C(N/N=C/c1ccc([N+](=O)[O-])s1)c1cccc(Br)c1	DT40 TDP1 CPT 9.2µM, HT1080-NT tox 11.6µM, HT1080 IDH1KD tx 20.6µM, TDP1 cell noCPT 10.3µM
Cc1ccc(COc2ccsc2C(=O)NNC(N)=S)cc1	none
O=C1NC2(CCCCCC2)C(=O)N1Cc1ccc(Cl)cc1Cl	IL1B secr inh -63, TDP1 cell noCPT inconclusive
COc1ccccc1CNC(=O)CSc1ncc(C(=O)Nc2ccccc2)c(=O)n1C	DT40 TDP1 CPT 16µM, TDP1 cell noCPT 15µM
Cn1c(SCC(=O)NCCc2ccccc2)ncc(C(=O)Nc2ccccc2)c1=O	DT40 TDP1 CPT inconclusive, TDP1 cell noCPT 13µM
Cc1nc(C)c(-c2csc(N)n2)s1	none
COc1cccc(C(c2sc3nc(-c4ccco4)nn3c2O)N2CCC(O)CC2)c1 (stereo unspecified)	none (no result: IL1B secr inh, HT1080-NT tox, HT1080 IDH1KD tx)
COc1ccc(/C=N/NC(=O)c2ccccc2O)cc1CN1CCOCC1	none
Cc1cc(C)cc(C(=O)N2CC(C)OC(C)C2)c1 (stereo unspecified)	none
COc1cccc(OC)c1OCCNCC1CSc2ccccc2O1 (stereo unspecified)	DT40 TDP1 CPT 20.6µM, HT1080-NT tox inconclusive, HT1080 IDH1KD tx inconclusive, TDP1 cell noCPT 10.3µM
CCCOc1ccc(Nc2nc(SC)ncc2C(=O)OCC)cc1	DT40 TDP1 CPT inconclusive, TDP1 cell noCPT 26µM (no result: IL1B secr inh, HT1080-NT tox, HT1080 IDH1KD tx)
C=CC(C1=CC(=O)C(OC)=C(OC)C1=O)c1ccccc1 (stereo unspecified)	DT40 TDP1 CPT 0.82µM, TDP1 cell noCPT 0.731µM (no result: IL1B secr inh, HT1080-NT tox, HT1080 IDH1KD tx)
CCOc1ccc(NC(=O)CSc2ccc3nnc(-c4cccnc4)n3n2)cc1	TDP1 cell noCPT inconclusive
Cc1ccc(-c2nnc(OCC3CCCO3)c3ccccc23)cc1 (stereo unspecified)	IL1B secr inh -66.5, DT40 TDP1 CPT inconclusive, TDP1 cell noCPT 18.4µM
Cc1cc(/C=C(/C#N)c2nc3ccccc3[nH]2)c(C)n1-c1cccc([N+](=O)[O-])c1	IL1B secr inh -62, DT40 TDP1 CPT 16µM, TDP1 cell noCPT 13µM
CC(C)(C)c1ccc(OCc2ccc(C(=O)NCc3cccnc3)o2)cc1	DT40 TDP1 CPT 21µM, TDP1 cell noCPT 8.2µM
Cc1ccccc1CC1(CO)CCCN(C(=O)Cc2c(F)ccc(F)c2F)C1 (stereo unspecified)	DT40 TDP1 CPT 16µM, TDP1 cell noCPT inconclusive
c1ccc2c(N3CCCCC3)nc(N3CCCCC3)nc2c1	DT40 TDP1 CPT 18µM, TDP1 cell noCPT inconclusive
Cc1ccc(C2Oc3ccccc3C3=C2C(c2cccs2)n2ncnc2N3)cc1 (stereo unspecified)	DT40 TDP1 CPT inconclusive, HT1080-NT tox 21µM, HT1080 IDH1KD tx inconclusive, TDP1 cell noCPT inconclusive
Cc1cccc(NC(=O)[C@@H]2CCCN2C(=O)OC(C)(C)C)c1	none

High-throughput results: PubChem, National Center for Advancing Translational Sciences (NCATS)
